# Measurements published in the supplement of paper PMC8728848.
# Shown is part of a subset that was picked to be rich in the strongest signals.
# B1: B160 (Bifidobacterium sp) (protein)
# chain: MVSHNKRIVAALAAVAAMGIGLAGCGGSDTAGDTKSGSDGGVVNITYMHRLPDSEGMTLVNDIVAKWNKEHPNIQVKATKFDGNAADMIKKLETDVKAGNAPDLAQVGYAEVPEVFTKGLLQDVTDEAAKYKDDFASGPFALMQVDGKTYGLPQDTGPLTYFYNAAEFEKLGITVPKTADELIETAKKTAAQGKYIMTFTPDEAMMMMSGQAGASGPWYKVDGNSWVVNTQTKGSKAVADVYQQLIDNKAALTNPRWDASFDNSIQSGQLIGTVAAAWEAPLFIDSAGGTGAGEWKVTQLGDWFGNGTKTGANGGSGVAVLKGSKHPAEAMEFLDWFNTQVDDLVSQGLVVAATTADAKTPQKWSDYFSGQDVMAEFKTANDNMGDFTYMPGFSAVGAAMKQTAAKAADGSAKVSDVFDTAQKTSVDTLKNLGLSVKE
# What was measured:
# Test in all cases: glycan array binding signal (z-score within array); higher = stronger binding
# Conditions in all cases: glycan notation: IUPAC condensed, linker removed
# [1] = target: GalNAc(b1-4)GlcNAc(b1-3)GalNAc(b1-4)GlcNAc
# In short: (§1)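 Columns mapping to the same glycan were averaged after glycan names were converted to IUPAC-condensed notation. The data come from 3228 arrays in the Consortium for Functional Glycomics database, limited to those with an available protein sequence. Binding is reported as a within-array Z-score averaged across arrays of one protein sequence and across linkers.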
# [2] = target: GalNAc3S(b1-4)[Fuc(a1-3)]GlcNAc
# In short: as §1
# [3] = target: Glc(a1-4)Glc
# In short: as §1
# [4] = target: GlcNAc(b1-2)[GlcNAc(b1-6)]Man(a1-6)[GlcNAc(b1-4)][GlcNAc(b1-2)Man(a1-3)]Man(b1-4)GlcNAc(b1-4)GlcNAc
# In short: as §1
# [5] = target: GlcNAc(b1-3)Gal(b1-4)GlcNAc(b1-3)Gal(b1-4)GlcNAc(b1-3)Gal(b1-4)GlcNAc(b1-2)[GlcNAc(b1-3)Gal(b1-4)GlcNAc(b1-3)Gal(b1-4)GlcNAc(b1-3)Gal(b1-4)GlcNAc(b1-6)]Man(a1-6)[GlcNAc(b1-3)Gal(b1-4)GlcNAc(b1-3)Gal(b1-4)GlcNAc(b1-3)Gal(b1-4)GlcNAc(b1-2)Man(a1-3)]Man(b1-4)GlcNAc(b1-4)[Fuc(a1-6)]GlcNAc
# In short: as §1
# [6] = target: GlcNAc(b1-3)Gal(b1-4)GlcNAc(b1-6)[GlcNAc(b1-3)Gal(b1-3)]GalNAc
# In short: as §1
# [7] = target: GlcNAc(b1-3)GalNAc
# In short: as §1
# [8] = target: GlcNAc(b1-3)Man
# In short: as §1
# [9] = target: GlcNAc(b1-3)[GlcNAc(b1-4)][GlcNAc(b1-6)]GlcNAc
# In short: as §1
# [10] = target: GlcNAc(b1-4)GlcNAc(b1-4)GlcNAc
# In short: as §1
# [11] = target: Kdn(a2-3)Gal(b1-3)GlcNAc
# In short: as §1
# [12] = target: Man(a1-2)Man(a1-2)Man(a1-3)Man
# In short: as §1
# [13] = target: Neu5Ac(a2-3)Gal(b1-3)GalNAc
# In short: as §1
# [14] = target: Neu5Ac(a2-3)Gal(b1-3)GlcNAc(b1-6)GalNAc
# In short: as §1
# [15] = target: Neu5Ac(a2-3)Gal(b1-3)[Neu5Ac(a2-6)]GlcNAc(b1-3)[Fuc(a1-3)[Gal(b1-4)]GlcNAc(b1-6)]Gal(b1-4)Glc
# In short: as §1
# [16] = target: Neu5Ac(a2-3)Gal(b1-4)Glc
# In short: as §1
# [17] = target: Neu5Ac(a2-3)Gal(b1-4)[Fuc(a1-3)]GlcNAc(b1-3)Gal(b1-4)GlcNAc
# In short: as §1
# [18] = target: Neu5Ac(a2-6)Gal(b1-4)GlcNAc(b1-2)Man(a1-6)[Gal(b1-4)GlcNAc(b1-2)Man(a1-3)]Man(b1-4)GlcNAc(b1-4)GlcNAc
# In short: as §1
# [19] = target: Neu5Ac(a2-6)Gal(b1-4)GlcNAc(b1-2)[Neu5Ac(a2-6)Gal(b1-4)GlcNAc(b1-6)]Man(a1-6)[Neu5Ac(a2-6)Gal(b1-4)GlcNAc(b1-2)Man(a1-3)][GlcNAc(b1-4)]Man(b1-4)GlcNAc(b1-4)GlcNAc
# In short: as §1
# [20] = target: Neu5Ac(a2-6)Gal(b1-4)GlcNAc(b1-3)Gal(b1-4)GlcNAc(b1-3)Gal(b1-4)GlcNAc
# In short: as §1
# [21] = target: Neu5Ac(a2-6)GalNAc(b1-4)GlcNAc
# In short: as §1
# [22] = target: Neu5Ac(a2-8)Neu5Ac
# In short: as §1
# [23] = target: Neu5Gc(a2-3)Gal(b1-3)GlcNAc
# In short: as §1
binder,measurement,setting,value
B1,glycan array binding signal (z-score),[1],-0.191
same,glycan array binding signal (z-score),[2],-0.117
same,glycan array binding signal (z-score),[3],-0.177
same,glycan array binding signal (z-score),[4],-0.149
same,glycan array binding signal (z-score),[5],-0.094
same,glycan array binding signal (z-score),[6],-0.164
same,glycan array binding signal (z-score),[7],-0.154
same,glycan array binding signal (z-score),[8],-0.156
same,glycan array binding signal (z-score),[9],-0.174
same,glycan array binding signal (z-score),[10],-0.167
same,glycan array binding signal (z-score),[11],-0.172
same,glycan array binding signal (z-score),[12],-0.159
same,glycan array binding signal (z-score),[13],-0.204
same,glycan array binding signal (z-score),[14],-0.161
same,glycan array binding signal (z-score),[15],-0.173
same,glycan array binding signal (z-score),[16],-0.173
same,glycan array binding signal (z-score),[17],-0.165
same,glycan array binding signal (z-score),[18],-0.136
same,glycan array binding signal (z-score),[19],-0.14
same,glycan array binding signal (z-score),[20],-0.145
same,glycan array binding signal (z-score),[21],-0.167
same,glycan array binding signal (z-score),[22],-0.174
same,glycan array binding signal (z-score),[23],-0.189
